PD-1 reversal – reversal of PD-1 mediated T-cell inhibition; 29,000 tested, under 10 active; primary human CD4 T cells, PD-L1 beads, CellTiter-Glo 96 h; activation, % (concentration not given with the values); call rule not given here;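 also: 0% = median vehicle wells and 100% = positive control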
YB-1 expression – YB-1 expression inhibition | AID 434959 | 30,000 tested, 0.37% active | U2OS, qRT-PCR YB-1 vs CDIP delta delta Cp, 16 h; stronger effect = higher value; zero = DMSO, each unit about twofold | delta delta Cp (YB-1 minus CDIP) (no concentration beside the values);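 active = delta delta Cp rounded down to an integer at or above 3, about 3 SD of DMSO wells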;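 also: higher means less YB-1 transcript or more CDIP transcript relative to DMSO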
ROS inducer – cancer cell ROS induction; 46,000 tested, 2% active; U2OS ROS induction, H2DCF-DA fluorescence; AID 624156; ROS induction (% of piperlongumine), % at 10 µM; in the data active = ROS induction above about 79%, passing the limit was not always enough;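 also: 0% = DMSO vehicle median and 100% = reference compound median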
NOMO-1 viab – STK33 inhibitor candidate reducing NOMO-1 cell viability. NOMO-1 AML viability, CellTiter-Glo luminescence, 72 h. inhibition, % (test concentration not listed). 37,000 tested, 7.5% active. AID 2330; in the data active = inhibition above about 80%
* marks the source's active call; other numbers are inactive results; u = inconclusive; x = no result given. This excerpt belongs to a sample that is enriched for hits.

SMILES	PD-1 reversal	YB-1 expression	ROS inducer	NOMO-1 viab
COC(=O)C(CC#Cc1ccc2c(c1)[C@]1(C(=O)N2)[C@H](c2ccc(OCCO)cc2)N2[C@H](c3ccccc3)[C@H](c3ccccc3)OC(=O)[C@H]2[C@@H]1C(=O)N1CCc2cc(OC)c(OC)cc2C1)C(=O)OC	x	0.08	132*	x
C[C@@H]1CN([C@H](C)CO)C(=O)Cc2cc(NS(=O)(=O)c3ccccc3)ccc2O[C@@H]1CN(C)Cc1ccc(-c2ccccc2)cc1	-3	-0.4	15	104*
C=C1C(=O)O[C@@H]2[C@H]1[C@H](O)C[C@]1(C)[C@@H](O)CC=C(C)[C@@H]21	-3	-0.00055	34	115*
C[C@@H]1CN([C@H](C)CO)C(=O)Cc2cc(NC(=O)Cc3ccccc3)ccc2O[C@@H]1CN(C)Cc1ccc(Oc2ccccc2)cc1	-5	0.012	95*	116*
NNC(=O)CCCNc1ccc(Cl)cc1	x	x	-7	x
Cc1noc(C)c1S(=O)(=O)Nc1ccc2c(c1)C(=O)N([C@H](C)CO)C[C@H](C)[C@H](CN(C)C(=O)Nc1ccc(C(F)(F)F)cc1)OCCCC[C@@H](C)O2	-5	0.19	u	u
Cc1ccc(SC(=O)c2c(C)noc2-c2cc(C)on2)cc1	x	x	109*	x
COc1cccc(S(=O)(=O)NCc2ccc(C(=O)Nc3ccc(Cl)cc3)cc2)c1	-1	x	13	17
COc1cccc2cc(C(=O)C3C(=O)C(=O)N(CCCN(C)C)C3c3ccccc3F)oc12 (configuration not stated)	1	x	-7	2
COC(=O)Nc1nc2ccc(S(=O)c3ccccc3)cc2[nH]1 (configuration not stated)	x	0.13	-1	102*
C=CCNC(=O)[C@@H]1[C@H]2C(=O)O[C@H](c3ccccc3)[C@H](c3ccccc3)N2[C@H](c2ccc(OCCO)cc2)[C@@]12C(=O)Nc1ccc(C#CCC(C(=O)OC)C(=O)OC)cc12	x	0.055	u	x
C=CC(C)(C)[C@@]12C[C@H]3C(=O)Nc4ccccc4C(=O)N3[C@@H]1Nc1ccccc12	2	-0.54	3	92*
CC(=O)OCOC(=O)CN(CC(=O)OCOC(C)=O)c1ccccc1OCCOc1ccccc1N(CC(=O)OCOC(C)=O)CC(=O)OCOC(C)=O	x	0.47	-9	113*
COC(=O)c1cccc(NC(=O)CSc2nc3cc4ccccc4cc3[nH]2)c1	1	x	-2	58
COc1ccccc1CNS(C)(=O)=O	x	x	1	x
C[C@@H]1CCCCO[C@@H](CN(C)S(=O)(=O)c2ccc(Cl)cc2)[C@@H](C)CN([C@H](C)CO)C(=O)c2cc(NC(=O)Nc3ccc(C(F)(F)F)cc3)ccc2O1	-2	-0.38	2	23
O=C(NO)c1cccc(C(=O)N/N=C/c2cn(Cc3ccccc3)c3ccccc23)c1	x	-0.55	10	x
Cc1nc(C2C(=O)c3ccc(O)c(O)c3OC2C(F)(F)F)cs1 (configuration not stated)	1	-0.015	-5	107*
CCCCN1C(=O)C(O)(CC(=O)c2ccco2)c2cc(Br)ccc21 (configuration not stated)	x	x	x	113*
Cc1noc(C)c1NC(=O)Nc1ccc2c(c1)CC(=O)N([C@@H](C)CO)C[C@H](C)[C@H](CN(C)Cc1ccc(Cl)c(Cl)c1)O2	0	0.59	13	114*
COc1ccc(CN(C)C[C@H]2Oc3ccc(NC(=O)Nc4ccccc4)cc3C(=O)N([C@H](C)CO)C[C@H]2C)cc1	x	0.41	-12	37
CCc1cc(-c2n[nH]c(C)c2-c2nc(C)cs2)c(O)cc1OCc1ccc([N+](=O)[O-])cc1	-3	x	48	109*
Clc1ccc(CSc2ncccn2)cc1	x	x	94*	x
Cc1ccc(C)c(OC(=O)CS(=O)c2ccccc2[N+](=O)[O-])c1 (configuration not stated)	-2	x	21	120*
O=C(NO)c1cccc(C(=O)N/N=C/c2ccccc2OCCO)c1	x	-0.018	4	x
SMILES	PD-1 reversal	YB-1 expression	ROS inducer	NOMO-1 viab
COc1ccc(NC(=O)Nc2ccc3c(c2)CC(=O)N([C@@H](C)CO)C[C@@H](C)[C@@H](CN(C)Cc2ccc(Oc4ccccc4)cc2)O3)cc1	x	0.0029	9	60
O=C(NCCc1ccc(Cl)cc1)C12CC3CC(CC(C3)C1)C2	x	x	5	x
C[C@H](CO)N1C[C@H](C)[C@H](CN(C)Cc2ccc(-c3ccccc3)cc2)Oc2ccc(NC(=O)NC3CCCCC3)cc2CC1=O	-3	0.3	18	87*
C[C@H]1CN([C@@H](C)CO)C(=O)c2cc(NC(=O)CCCCCC(=O)Nc3ccccc3N)ccc2O[C@H]1CN(C)Cc1ccc(Cl)c(Cl)c1	-1	x	38	111*
C[C@H](CO)N1C[C@H](C)[C@H](CN(C)Cc2ccc(Cl)c(Cl)c2)Oc2c(NC(=O)Nc3ccc(C(F)(F)F)cc3)cccc2C1=O	-1	0.19	1	94*
C[C@@H]1CN([C@@H](C)CO)C(=O)c2cccc(NC(=O)c3ccncc3)c2O[C@@H]1CN(C)Cc1ccc(C(=O)Nc2ccccc2N)cc1	-1	-0.44	5	128*
C[C@H]1CN([C@@H](C)CO)C(=O)c2cccc(NC(=O)Nc3ccccc3)c2O[C@@H]1CN(C)CC1CCCCC1	-3	-0.011	22	90*
C[C@H]1CN([C@@H](C)CO)C(=O)c2cc(NC(=O)NC3CCCCC3)ccc2O[C@H]1CN(C)Cc1ccc2c(c1)OCO2	-2	0.031	-8	102*
CS(=O)(=O)N(CC(=O)Nc1ccc(F)c(Cl)c1)c1ccc2c(c1)OCCO2	1	x	5	14
CC1CCc2c(sc(NC(=O)c3nc4ncccn4n3)c2C(N)=O)C1 (configuration not stated)	4	x	-4	-13
Clc1ccc(-c2cnc3n2CCC3)cc1Cl	0	-0.22	-1	112*
CC1CCCC(NC(=O)CSCc2cnn(-c3ccccc3)c2-n2cccc2)C1C (configuration not stated)	x	x	14	x
Cc1ccc(S(=O)(=O)Nc2ccc3c(c2)C(=O)N([C@H](C)CO)C[C@H](C)[C@H](CN(C)C(=O)Nc2cccc4ccccc24)OCCCC[C@@H](C)O3)cc1	-1	-0.24	69	111*
CC(C)NC(=O)Nc1ccc2c(c1)CC(=O)N([C@@H](C)CO)C[C@H](C)[C@H](CN(C)Cc1ccc(Oc3ccccc3)cc1)O2	x	-0.068	1	4
C[C@@H]1CN([C@H](C)CO)C(=O)c2cccc(NS(=O)(=O)c3ccc(F)cc3)c2O[C@H]1CN(C)Cc1ccc(C(=O)Nc2ccccc2N)cc1	0	0.13	3	57
C[C@H]1CN([C@@H](C)CO)C(=O)c2cccc(NC(=O)c3nc4ccccc4s3)c2O[C@@H]1CN(C)Cc1ccc(Oc2ccccc2)cc1	3	0.47	-7	23
Cc1ccc(S(=O)(=O)Nc2ccc3c(c2)C(=O)N([C@@H](C)CO)C[C@H](C)[C@H](CN(C)C(=O)Nc2ccccc2)O3)cc1	-1	-0.34	2	22
CC(=O)c1c(C)nc(-c2ccc(Cl)cc2)nc1NC(=O)Cc1ccccc1	-3	x	-1	38
CC1C[C@@]23CC4C(C)(C)[C@@]5(C[C@]4(CN2C1=O)N(C)C3=O)C(=O)Nc1c5ccc2c1C(=O)CC(C)(C)O2 (some centres not stated)	0	-0.18	-1	118*
COc1ccc(CN(C)C[C@H]2Oc3ccc(NC(=O)Nc4ccc(C(F)(F)F)cc4)cc3C(=O)N([C@H](C)CO)C[C@H]2C)cc1	x	-0.24	12	129*

Assay outcomes (PubChem BioAssay)
